Source: PubChem BioAssay
Activity calls are given as the source filed them. The rule behind the calls is not given here.

Biological target: L-lactate dehydrogenase (Plasmodium falciparum (isolate CDC / Honduras)) (UniProt Q27743)
Test: PfLDH activity inhibition – cell lysate, 3D7 strain, counter-screen for P. falciparum growth inhibition project (AID 2304);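 note: 0% = vehicle and 100% = reference inhibitor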
Conditions: P. falciparum 3D7 crude extract, LDH APAD/NBT absorbance; at 2 µM; stronger effect = higher value

Sequence of L-lactate dehydrogenase (Plasmodium falciparum (isolate CDC / Honduras)) (Q27743 whole entry, looked up): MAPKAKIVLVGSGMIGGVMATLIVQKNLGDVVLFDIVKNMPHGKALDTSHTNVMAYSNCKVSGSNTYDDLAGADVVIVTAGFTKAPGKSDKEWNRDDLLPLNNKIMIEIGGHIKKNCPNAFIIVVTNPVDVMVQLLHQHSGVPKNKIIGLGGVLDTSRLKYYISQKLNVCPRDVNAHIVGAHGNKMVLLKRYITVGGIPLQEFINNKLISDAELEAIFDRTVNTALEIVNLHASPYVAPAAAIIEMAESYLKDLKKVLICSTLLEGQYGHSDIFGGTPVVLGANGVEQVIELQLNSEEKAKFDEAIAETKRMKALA

Compound	inhibition
Clc1ccc(-c2cc3c(NCc4ccncc4)nccc3s2)cc1	-1% (inactive)
CCN(CC)CCN(Cc1ccc(-c2ccc(C(F)(F)F)cc2)cc1)C(=O)Cn1c(SCc2ccc(F)cc2)cc(=O)c2ccccc21	-5% (inactive)
O=C(Nc1ccccc1)N(Cc1ccccc1-c1cccc(CNCCc2ccccc2)c1)C1CCN(Cc2ccccc2)CC1	4% (inactive)
Cc1ccccc1N1CCN(c2ccc(C(=O)Nc3ccccc3)cc2)CC1	-2% (inactive)
CN1CCN(CCCN(Cc2cccc(-c3ccc(CNCc4ccc5c(c4)OCO5)cc3)c2)C(=O)CCC2CCCC2)CC1	-6% (inactive)
Fc1ccc2nc(-c3cccc(-c4ccc(CNCc5ccccc5)cc4)c3)[nH]c2c1	-1% (inactive)
COc1cc(Cl)c(C)cc1N(Cc1ccccc1-c1ccccc1)S(=O)(=O)c1ccc(C(F)(F)F)cc1	-2% (inactive)
COc1cc(NCC(C)CNCc2cn(Cc3ccccc3)c3ccccc23)nc2ccccc12 (stereo not drawn)	-6% (inactive)
O=S(=O)(c1cccc(Br)c1)N1CCCCC(c2ccc(C(F)(F)F)cc2)=N1	-4% (inactive)
COCc1nc(N)nc(N)c1-c1ccc(Cl)c(Cl)c1	-1% (inactive)
O=C(NCCCCN1CCC(c2ccc3c(c2OCC2CC2)CCCC3)CC1)c1ccc(NC(=O)c2ccc(Cl)cc2)cc1	-4% (inactive)
Cc1ccc(-c2nnc3c4ccccc4c(C)nn23)cc1S(=O)(=O)N1CCN(CCO)CC1	-4% (inactive)
COc1ccc(Nc2nccc(N3CCC(NC(=O)Nc4cc(C)ccc4C)C3)n2)cc1 (stereo not drawn)	-8% (inactive)
